About 79,000 compounds went through this panel and 15% of them were active in at least one assay; those are over-represented in the sample as a whole. Values without a mark were called inactive. The source made the active and inactive calls. Cut-off read from the data, not from the text of the source: active = growth inhibition above about 70%; inactive = the rest.
Assay: NCI Yeast Anticancer Drug Screen. Data for the cln2 rad14 strain (AID 165);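 note: 0% = growth equal to vehicle treated cultures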
Conditions: S. cerevisiae cln2 rad14 strain, at 50.0 µM, stronger effect = higher value
How it was run: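 cln2 rad14 yeast strain; compound exposure; growth inhibition read vs vehicle controls.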

With CC(C)c1ccc2c(c1)CC[C@@H]1[C@](C)(CO)CCC[C@]21C as the compound, how does the growth inhibition read?
The growth inhibition was 68.2%.

For O=c1c2ccccc2ncn1Cc1ccccc1[N+](=O)[O-], which growth inhibition is on record?
Its growth inhibition is 73.3% (active).

With O=C(NO)C(=O)Nc1cc(Cl)ccc1Cl as the compound, how does the growth inhibition read?
Its growth inhibition is 74.5% (active).

With CCCCCCCCCCCCOC(=O)C[n+]1cccc(C(=O)Nc2ccccc2)c1 as the compound, how does the growth inhibition read?
The growth inhibition was 98.9% (active).

Which growth inhibition does the source give for O=C1C=CC(=O)c2ccc(=O)ccc21 here?
Its growth inhibition is 28.4%.

With Cn1c(=O)nc2n(-c3ccc(Cl)cc3)c3cc(Cl)ccc3nc-2c1=O as the compound, how does the growth inhibition read?
The growth inhibition was 16.9%.

For Clc1ccc(CN2COc3c(ccc4ccccc34)C2)cc1, which growth inhibition is on record?
Its growth inhibition is 61.1%.

With C1CCN(c2nc(N3CCOCC3)c3[nH]c(N4CCCCC4)nc3n2)CC1 as the compound, how does the growth inhibition read?
Its growth inhibition is 60.1%.

For O=C1c2ccccc2-c2cc([N+](=O)[O-])c([N+](=O)[O-])cc21, which growth inhibition is on record?
Its growth inhibition is 90% (active).

For CCC[CH2][Sn]([CH2]CCC)([O]C(=O)Cc1ccc(F)cc1)[O]C(=O)Cc1ccc(F)cc1, which growth inhibition is on record?
Its growth inhibition is 78.1% (active).

Which growth inhibition does the source give for ClCc1ccc2oc3ccccc3c2c1 here?
Its growth inhibition is 43.5%.

For O=C1Oc2ccccc2C(=O)/C1=C/N1C(=O)/C(=C/c2ccc([N+](=O)[O-])cc2)SC1=S, which growth inhibition is on record?
The growth inhibition was 92.1% (active).

With COC1=CC(=O)c2ncc(Cl)cc2C1=O as the compound, how does the growth inhibition read?
Its growth inhibition is 97.3% (active).

With CN(C)c1ccc(C(c2ccc(N(C)C)cc2)c2ccc3c(c2)OCO3)cc1 as the compound, how does the growth inhibition read?
Its growth inhibition is 88.8% (active).

Which growth inhibition does the source give for CC(C)(C)OC(=O)CSC#N here?
Its growth inhibition is 3.75%.

With CN=c1ss/c(=N\C(=S)N(C)C)n1-c1ccccc1 as the compound, how does the growth inhibition read?
Its growth inhibition is 4.45%.

With CCCCCCCCCCCCCCCBr as the compound, how does the growth inhibition read?
Its growth inhibition is 85.5% (active).

Which growth inhibition does the source give for O=c1c2ccccc2[nH]c2c1[nH]c1ccccc12 here?
Its growth inhibition is 83.4% (active).

For COc1cc(/C=C/c2cc[n+](C)cc2)ccc1O, which growth inhibition is on record?
The growth inhibition was 79.5% (active).

Which growth inhibition does the source give for COc1cc(C2c3cc4c(cc3C(OC3CCCCO3)C3COC(=O)C23)OCO4)cc(OC)c1OC (centres undefined) here?
The growth inhibition was 2.35%.

With O=S(=O)(N/N=C/c1ccc(Cl)cc1Cl)c1ccccc1 as the compound, how does the growth inhibition read?
Its growth inhibition is -26.9%.

With Cc1ccc(C(=O)/C(Cl)=N/O)cc1 as the compound, how does the growth inhibition read?
Its growth inhibition is 78.7% (active).

For Cc1ccnc(NS(=O)(=O)c2ccc(N=Cc3c4ccccc4nc4cc(Cl)ccc34)cc2)n1, which growth inhibition is on record?
The growth inhibition was 99% (active).

With COc1cc(CCN=Cc2cc(Cl)cc(Cl)c2O)c([N+](=O)[O-])cc1OC as the compound, how does the growth inhibition read?
Its growth inhibition is 43%.

With COc1ccc(C(C)c2cc3c(cc2OC/C(C)=N/NC(N)=O)OCO3)cc1 (centres undefined) as the compound, how does the growth inhibition read?
The growth inhibition was 19.6%.

With C/C(CCC1CCc2ccccc2C1)=N\NC(N)=O (centres undefined) as the compound, how does the growth inhibition read?
Its growth inhibition is -1.45%.

With Cc1nc(C(N)=S)sc1C(=O)CC(=O)C(=O)Nc1nc2ccccc2[nH]1 as the compound, how does the growth inhibition read?
The growth inhibition was 2.85%.

Which growth inhibition does the source give for Clc1ccc([O][In]([O]c2ccc(Cl)cn2)[O]c2ccc(Cl)cn2)nc1 here?
Its growth inhibition is 38.9%.

Which growth inhibition does the source give for Cc1ccc(S(=O)(=O)C(=S)Sc2ccccc2)cc1 here?
Its growth inhibition is 33.7%.

Which growth inhibition does the source give for Fc1ccc2[nH]ccc2c1 here?
Its growth inhibition is 34.4%.

For C(=C/c1ccccc1)/C=N/Nc1ccccc1, which growth inhibition is on record?
The growth inhibition was -9%.

For O=S1(=O)CC2C1C1(Cl)OC2(Cl)c2ccccc21 (centres undefined), which growth inhibition is on record?
Its growth inhibition is -1.65%.

With CCCNC(=O)C(=O)NNc1ccccc1 as the compound, how does the growth inhibition read?
Its growth inhibition is 73.5% (active).

For C/C(=N/O)c1cccc(C(F)(F)F)c1, which growth inhibition is on record?
The growth inhibition was 35.6%.

For COC1=CC(=O)c2c(O)c3c(c(O)c2C1=O)OC1(Oc2c(cc4cc(C)oc(=O)c4c2O)CC1O)C3O (centres undefined), which growth inhibition is on record?
Its growth inhibition is 90.5% (active).

Which growth inhibition does the source give for CC(C)C1/C(=N/O)CC(c2ccccc2)N(N=O)C1c1ccccc1 (centres undefined) here?
Its growth inhibition is 87.7% (active).

Which growth inhibition does the source give for Cc1c(N)nc(C2CC(=O)N2CC(N)C(N)=O)nc1C(=O)NC(C(=O)NC(C)C(O)C(C)C(=O)NC(C(=O)NCCc1nc(-c2nc(C(=O)NCCCNC3CCCC3)cs2)cs1)C(C)O)C(OC1OC(CO)C(O)C(O)C1OC1OC(CO)C(O)C(OC(N)=O)C1O)c1cnc[nH]1 (centres undefined) here?
The growth inhibition was 88.3% (active).

For CCOC(=O)C1(Br)CCN(S(=O)(=O)c2ccc(C)cc2)c2ccccc2C1=O (centres undefined), which growth inhibition is on record?
The growth inhibition was 95.2% (active).

For O=C(C[n+]1ccccc1)c1ccc2ccc3ccc(Cl)cc3c2c1, which growth inhibition is on record?
Its growth inhibition is -90.4%.

— PubChem BioAssay (NCI)
